This note sets out measurements from ChEMBL document CHEMBL3988442, “University of Dundee, Small-Polar-MMV Screening Library” (2021).

For part of these data: Entries with a potency or affinity are not part of this list.

Set-up in all cases: scale not given: direction of the effect not stated beside the values
For experiment [1], the target named is Protein translocase subunit SecA (Escherichia coli (strain K12)) (UniProt P10408). Nature of the experiment: Assay to Identify E. coli SecA ATPase Inhibitors. It counts as functional. The conditions noted are these: 30 µM.
Experiment [2] addresses T1, Ubiquitin-activating enzyme e1, putative (Leishmania donovani (strain BPK282A1)) (UniProt E9BSI1).
T1 sequence (whole entry): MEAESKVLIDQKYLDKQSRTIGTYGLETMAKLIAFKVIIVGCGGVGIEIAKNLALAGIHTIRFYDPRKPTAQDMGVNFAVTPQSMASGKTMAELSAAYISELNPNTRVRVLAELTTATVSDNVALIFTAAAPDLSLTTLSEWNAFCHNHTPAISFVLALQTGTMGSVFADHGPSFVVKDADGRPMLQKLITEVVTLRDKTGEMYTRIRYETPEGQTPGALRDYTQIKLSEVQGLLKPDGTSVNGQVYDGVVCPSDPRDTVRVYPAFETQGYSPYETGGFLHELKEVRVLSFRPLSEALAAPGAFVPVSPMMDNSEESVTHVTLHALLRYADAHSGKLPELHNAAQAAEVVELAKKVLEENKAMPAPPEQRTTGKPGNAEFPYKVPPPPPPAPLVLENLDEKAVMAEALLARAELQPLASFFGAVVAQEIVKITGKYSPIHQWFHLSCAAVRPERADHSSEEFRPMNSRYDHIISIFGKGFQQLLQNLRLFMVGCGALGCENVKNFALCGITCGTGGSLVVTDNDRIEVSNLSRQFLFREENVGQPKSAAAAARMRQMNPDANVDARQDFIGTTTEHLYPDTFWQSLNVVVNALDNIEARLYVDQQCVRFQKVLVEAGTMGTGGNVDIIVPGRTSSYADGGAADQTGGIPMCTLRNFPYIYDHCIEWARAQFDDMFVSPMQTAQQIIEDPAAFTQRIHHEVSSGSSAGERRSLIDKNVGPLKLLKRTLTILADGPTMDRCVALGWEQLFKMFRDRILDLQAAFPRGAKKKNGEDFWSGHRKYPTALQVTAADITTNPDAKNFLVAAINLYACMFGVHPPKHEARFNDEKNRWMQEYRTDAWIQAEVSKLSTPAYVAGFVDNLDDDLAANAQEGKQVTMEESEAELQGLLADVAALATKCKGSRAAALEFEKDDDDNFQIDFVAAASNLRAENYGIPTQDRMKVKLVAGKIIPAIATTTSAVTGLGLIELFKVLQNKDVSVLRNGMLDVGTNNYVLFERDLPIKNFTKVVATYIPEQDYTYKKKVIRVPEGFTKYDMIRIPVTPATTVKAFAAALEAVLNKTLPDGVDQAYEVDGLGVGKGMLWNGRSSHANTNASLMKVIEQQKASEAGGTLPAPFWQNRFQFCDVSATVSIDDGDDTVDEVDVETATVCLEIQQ
The experiment can be described thus: Leishmania donovani Ubiquitin Activating Enzyme (LdE1). The settings on record: 30 µM. Type of experiment: functional.

The target of experiment [3] is AMP-activated protein kinase, AMPK (Homo sapiens) (UniProt P54646+O43741+P54619+Q9UGJ0+Q9Y478+Q13131+Q9UGI9). The experiment can be described thus: AMP-dependent Kinase enzyme assay. An in vitro enzyme assay that detects ADP turnover that is directly proportional to AMPK activity. This uses naive AMPK that is activated during the assay with MK-8722. Type of experiment: functional. The settings on record: 30 µM.

Experiment [4] addresses Sialic acid-binding Ig-like lectin 9 (Homo sapiens) (UniProt Q9Y336). Nature of the experiment: Hs-Siglec9 ALPHAscreen SOP 20170721. The conditions noted are these: 10 µM. In general terms: In Alpha technology, singlet oxygen from a donor bead excites a nearby acceptor bead.
The test system of the next experiment is Trypanosoma cruzi. Nature of the experiment: Trypanosoma cruzi phosphomannomutase and mannose-1-phosphate guanylyltransferase assay. Type of experiment: functional. The settings on record: 10 µM.
The target of experiment [5] is T2, Arginase-2, mitochondrial (Homo sapiens) (UniProt P78540).
T2 sequence (whole entry): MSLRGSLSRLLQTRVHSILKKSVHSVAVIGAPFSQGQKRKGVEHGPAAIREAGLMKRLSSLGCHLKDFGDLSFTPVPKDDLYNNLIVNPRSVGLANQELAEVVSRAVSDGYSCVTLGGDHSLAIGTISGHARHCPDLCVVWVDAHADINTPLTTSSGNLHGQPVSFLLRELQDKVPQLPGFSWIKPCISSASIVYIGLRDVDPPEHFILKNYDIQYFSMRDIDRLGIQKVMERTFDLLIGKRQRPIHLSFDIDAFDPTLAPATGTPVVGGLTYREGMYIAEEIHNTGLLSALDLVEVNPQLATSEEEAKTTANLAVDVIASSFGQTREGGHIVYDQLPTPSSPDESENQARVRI
Nature of the experiment: in vitro enzyme assay to detect the production of urea directly proportional to the activity of Arginase II. Further: in the data most compounds retested in dose-response had high values. Type of experiment: functional. The settings on record: 33.3 µM.

Experiment [6] deals with T3, Proteasome subunit beta (Trypanosoma cruzi) (UniProt O96673).
T3 sequence (whole entry): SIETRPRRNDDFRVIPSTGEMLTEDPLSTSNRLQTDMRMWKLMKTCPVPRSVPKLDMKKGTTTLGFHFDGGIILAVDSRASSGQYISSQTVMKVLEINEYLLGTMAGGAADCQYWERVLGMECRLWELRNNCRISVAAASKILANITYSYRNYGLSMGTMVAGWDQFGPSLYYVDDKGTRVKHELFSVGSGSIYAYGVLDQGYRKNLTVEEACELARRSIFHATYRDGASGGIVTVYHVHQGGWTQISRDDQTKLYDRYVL
Nature of the experiment: Trypanosoma cruzi proteasome chymotrypsin-like activity (TcProtChymo) assay. Further: in the data most compounds retested in dose-response had high values. Type of experiment: functional. The conditions noted are these: 9.37 µM.

The species entered for a further experiment is Homo sapiens. Nature of the experiment: To identify inhibition of the IFN signalling (Jak-Stat) pathway via expression of an eGFP reporter gene under the control of an IFN-stimulated response element (ISRE) containing MxA promoter. Type of experiment: functional. The settings on record: 30 µM. (A reporter such as luciferase makes a cellular process visible.)

Experiment [7] deals with T4, Tyrosyl-tRNA synthetase, putative (Trypanosoma cruzi (strain CL Brener)) (UniProt Q4DSP6).
T4 sequence (whole entry): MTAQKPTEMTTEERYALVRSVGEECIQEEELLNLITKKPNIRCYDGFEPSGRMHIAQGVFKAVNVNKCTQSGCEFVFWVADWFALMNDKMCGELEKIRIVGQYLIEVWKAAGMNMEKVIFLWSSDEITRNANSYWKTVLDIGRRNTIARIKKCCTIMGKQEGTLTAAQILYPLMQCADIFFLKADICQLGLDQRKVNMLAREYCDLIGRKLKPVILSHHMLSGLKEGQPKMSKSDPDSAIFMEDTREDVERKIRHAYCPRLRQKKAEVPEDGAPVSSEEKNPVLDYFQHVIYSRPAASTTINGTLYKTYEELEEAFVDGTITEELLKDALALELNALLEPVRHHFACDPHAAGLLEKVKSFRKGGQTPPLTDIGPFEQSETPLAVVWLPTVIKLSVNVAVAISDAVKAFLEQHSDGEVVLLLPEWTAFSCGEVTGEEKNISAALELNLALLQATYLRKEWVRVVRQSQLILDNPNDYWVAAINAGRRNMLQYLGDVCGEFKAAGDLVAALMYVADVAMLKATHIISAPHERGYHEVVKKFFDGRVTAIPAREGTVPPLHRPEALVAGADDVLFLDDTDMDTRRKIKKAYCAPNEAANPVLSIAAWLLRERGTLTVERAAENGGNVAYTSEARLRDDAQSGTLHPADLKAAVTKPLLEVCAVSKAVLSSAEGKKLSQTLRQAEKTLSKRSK
Nature of the experiment: Trypanosoma cruzi tyrosyl tRNA synthetase (TcYRS) _High Tyrosine SOP. Further: in the data most compounds retested in dose-response had high values. It counts as functional. The conditions noted are these: 30 µM.

Experiment [8] addresses T4, Tyrosyl-tRNA synthetase, putative (Trypanosoma cruzi (strain CL Brener)). The experiment can be described thus: Trypanosoma cruzi tyrosyl tRNA synthetase (TcYRS) SOP. It counts as functional. The settings on record: 30 µM.
In experiment [9] the target is Chromo domain-containing protein 1 (Saccharomyces cerevisiae (strain ATCC 204508 / S288c) (Baker's yeast)) (UniProt P32657). The experiment can be described thus: ScCHD-1 Enzyme Inhibition Assay. Further: in the data most compounds retested in dose-response had high values. Type of experiment: functional. The conditions noted are these: 30 µM.
Chromo domain-containing protein 1 (Saccharomyces cerevisiae (strain ATCC 204508 / S288c) (Baker's yeast)), sequence (P32657 whole entry, the tested form may be a part): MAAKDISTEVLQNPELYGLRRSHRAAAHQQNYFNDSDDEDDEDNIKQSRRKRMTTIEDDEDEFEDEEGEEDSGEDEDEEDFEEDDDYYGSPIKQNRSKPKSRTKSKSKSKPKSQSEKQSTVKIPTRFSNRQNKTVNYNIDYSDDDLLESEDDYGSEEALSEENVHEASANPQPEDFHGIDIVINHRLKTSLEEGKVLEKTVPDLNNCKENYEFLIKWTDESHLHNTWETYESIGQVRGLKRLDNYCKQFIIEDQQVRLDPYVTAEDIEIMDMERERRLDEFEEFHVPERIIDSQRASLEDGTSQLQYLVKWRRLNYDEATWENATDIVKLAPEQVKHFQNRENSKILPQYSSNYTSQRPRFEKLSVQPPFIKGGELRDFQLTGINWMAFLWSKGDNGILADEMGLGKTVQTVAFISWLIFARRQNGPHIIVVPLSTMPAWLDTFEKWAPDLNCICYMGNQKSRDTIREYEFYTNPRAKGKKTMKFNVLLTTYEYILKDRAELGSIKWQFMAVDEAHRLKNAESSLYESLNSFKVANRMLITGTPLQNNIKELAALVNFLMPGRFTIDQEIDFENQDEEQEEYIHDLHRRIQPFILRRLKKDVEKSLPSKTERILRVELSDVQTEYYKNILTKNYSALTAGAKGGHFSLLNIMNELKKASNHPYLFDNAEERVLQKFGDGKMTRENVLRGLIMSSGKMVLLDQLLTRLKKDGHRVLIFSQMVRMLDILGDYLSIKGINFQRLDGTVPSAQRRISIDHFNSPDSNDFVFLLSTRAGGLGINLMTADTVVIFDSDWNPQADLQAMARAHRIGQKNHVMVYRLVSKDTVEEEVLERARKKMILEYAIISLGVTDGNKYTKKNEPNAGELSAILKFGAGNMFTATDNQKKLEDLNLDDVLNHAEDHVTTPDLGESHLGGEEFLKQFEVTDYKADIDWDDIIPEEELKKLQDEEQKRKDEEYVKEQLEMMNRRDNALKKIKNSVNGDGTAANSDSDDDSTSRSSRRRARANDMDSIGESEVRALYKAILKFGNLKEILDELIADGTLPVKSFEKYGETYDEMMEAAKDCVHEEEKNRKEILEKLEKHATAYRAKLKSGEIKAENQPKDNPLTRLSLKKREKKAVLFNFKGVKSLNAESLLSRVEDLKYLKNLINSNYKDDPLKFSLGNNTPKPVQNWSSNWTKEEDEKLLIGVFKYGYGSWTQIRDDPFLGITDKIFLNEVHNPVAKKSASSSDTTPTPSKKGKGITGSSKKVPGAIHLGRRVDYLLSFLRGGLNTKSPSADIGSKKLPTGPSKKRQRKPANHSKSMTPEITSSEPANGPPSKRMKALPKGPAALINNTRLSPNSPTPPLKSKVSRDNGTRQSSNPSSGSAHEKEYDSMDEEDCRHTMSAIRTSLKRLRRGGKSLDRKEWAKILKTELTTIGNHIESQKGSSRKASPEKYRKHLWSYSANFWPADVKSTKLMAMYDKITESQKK

Protein translocase subunit SecA (Escherichia coli (strain K12)), sequence (P10408 whole entry): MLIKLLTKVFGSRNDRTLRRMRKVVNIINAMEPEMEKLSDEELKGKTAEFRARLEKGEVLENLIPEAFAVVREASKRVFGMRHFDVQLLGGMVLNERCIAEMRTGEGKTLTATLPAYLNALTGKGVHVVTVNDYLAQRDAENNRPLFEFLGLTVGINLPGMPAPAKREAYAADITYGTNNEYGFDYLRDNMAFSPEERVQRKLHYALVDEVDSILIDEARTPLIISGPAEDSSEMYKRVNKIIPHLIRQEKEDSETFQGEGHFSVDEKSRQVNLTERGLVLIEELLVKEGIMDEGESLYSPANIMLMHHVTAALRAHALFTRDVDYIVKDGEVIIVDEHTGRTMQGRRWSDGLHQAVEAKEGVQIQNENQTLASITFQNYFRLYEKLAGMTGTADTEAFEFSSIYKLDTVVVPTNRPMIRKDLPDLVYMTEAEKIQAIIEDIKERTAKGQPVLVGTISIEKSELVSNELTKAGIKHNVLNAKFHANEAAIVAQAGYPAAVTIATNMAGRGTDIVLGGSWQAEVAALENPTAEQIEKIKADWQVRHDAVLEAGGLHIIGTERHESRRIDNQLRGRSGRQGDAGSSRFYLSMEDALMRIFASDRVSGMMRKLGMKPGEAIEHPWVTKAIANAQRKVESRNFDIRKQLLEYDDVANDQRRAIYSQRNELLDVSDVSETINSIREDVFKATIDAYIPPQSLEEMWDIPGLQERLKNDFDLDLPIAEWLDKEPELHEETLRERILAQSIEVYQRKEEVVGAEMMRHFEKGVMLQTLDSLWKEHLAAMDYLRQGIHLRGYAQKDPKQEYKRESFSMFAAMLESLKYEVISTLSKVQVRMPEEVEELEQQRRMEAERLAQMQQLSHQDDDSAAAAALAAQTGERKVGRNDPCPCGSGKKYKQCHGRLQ
Sialic acid-binding Ig-like lectin 9 (Homo sapiens), sequence (Q9Y336 whole entry): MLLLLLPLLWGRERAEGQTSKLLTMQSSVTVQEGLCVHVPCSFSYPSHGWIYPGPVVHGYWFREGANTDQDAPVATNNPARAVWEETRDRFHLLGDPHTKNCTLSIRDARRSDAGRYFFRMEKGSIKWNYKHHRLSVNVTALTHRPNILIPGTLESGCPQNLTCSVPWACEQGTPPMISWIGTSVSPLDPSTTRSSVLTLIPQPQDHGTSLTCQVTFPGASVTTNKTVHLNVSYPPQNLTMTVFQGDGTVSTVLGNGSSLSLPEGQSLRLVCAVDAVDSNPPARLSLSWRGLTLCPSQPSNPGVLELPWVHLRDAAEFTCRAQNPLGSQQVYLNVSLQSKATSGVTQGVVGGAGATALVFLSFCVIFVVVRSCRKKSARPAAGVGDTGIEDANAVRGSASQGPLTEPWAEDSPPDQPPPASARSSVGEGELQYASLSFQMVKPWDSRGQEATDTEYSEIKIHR

For `Cc1cc(C(=O)N2CCC(c3nccn3CCCN(C)C)CC2)no1`, the Percent Effect is 1.38% in [1]; 11% in experiment [2]; -2.51% in experiment [3]; 3.99% in experiment [4]; 2.74% in the experiment with Trypanosoma cruzi; 10.9% in [5]. In addition, the Percent Effect in experiment [6] is 20.8%; in the experiment filed under Homo sapiens it was 21.1%; in [7], 6.45%; in experiment [8] it was 17.5%; in experiment [9], -13.1%.

Take `CCCn1nccc1C(=O)N1CCCN(CCCc2ccccc2)CC1`: the Percent Effect was -5.36% in [1]; 11% in experiment [2]; -4.71% in experiment [3]; 8.5% in experiment [4]; 7.14% in the experiment on Trypanosoma cruzi; -4.79% in experiment [5]. Further, the Percent Effect in experiment [6] is 16.2%; in the experiment filed under Homo sapiens, 4.05%; in experiment [7] it was 7.29%; in experiment [8], 8.64%; in experiment [9], -1.42%.

With `CC1c2ncc(CNC(=O)C3CC3)n2CCN1Cc1cnn(C)c1` (centres undefined), the Percent Effect was -0.181% in [1]; 8% in experiment [2]; -3.48% in [3]; -1.35% in experiment [4]; 6.56% in the experiment with Trypanosoma cruzi; -55.4% in experiment [5]. Besides, the Percent Effect is 13.8% in experiment [6]; 5.07% in the experiment filed under Homo sapiens; 3.12% in [7]; 12.5% in [8]; -7.95% in experiment [9].

In the case of `Cc1nnc(CCNC2CCN(c3ncnc4c(C)csc34)CC2)s1`, the Percent Effect in experiment [1] is -3.21%; in experiment [2], 7.79%; in [3], 3.06%; in experiment [4] it was 11%; in the experiment on Trypanosoma cruzi it was 7.77%; in experiment [5], -2.76%. Moreover, the Percent Effect in [6] is 12.8%; in the experiment filed under Homo sapiens it was 40.2%; in experiment [7], 8.6%; in experiment [8], 16.1%; in [9], -8.66%.

Turning to `Cc1cc(C)c2c(OCC(=O)NC(C)C)nn(C)c2n1`, the Percent Effect in experiment [1] is -3.72%; in [2] it was 10.8%; in [3], -1.72%; in [4], 25.4%; in the experiment with Trypanosoma cruzi, 7.72%; in experiment [5], 11.4%. The Percent Effect in [6] is 6.9%; in the experiment filed under Homo sapiens it was 10.7%; in experiment [7], 0.529%; in experiment [8] it was 12.2%; in experiment [9] it was -13%.

On to `Cc1nc(C)n(CC2CCCN2CCOc2ccc(C#N)cc2)n1` (centres undefined), for which the Percent Effect is -3.7% in [1]; 2.53% in experiment [2]; -2.42% in [3]; 10.4% in experiment [4]; 7.27% with Trypanosoma cruzi; 1.9% in experiment [5]. Besides, the Percent Effect in experiment [6] is 1.06%; in the experiment listed under Homo sapiens it was 17.9%; in [7], 6.4%; in [8], 11.4%; in experiment [9] it was -5.17%.

In the case of `O=C(Cc1ccccc1)N1CCC2(CC(=O)N(c3ccsc3)C2)C1` (centres undefined), the Percent Effect in experiment [1] was -0.7%; in experiment [2], 8.11%; in experiment [3] it was -4.26%; in [4] it was -6.07%; in the experiment with Trypanosoma cruzi, 3.52%; in experiment [5], 11.2%. In addition, the Percent Effect in experiment [6] is 13.8%; in the experiment listed under Homo sapiens, -6.08%; in experiment [7] it was 14.8%; in [8] it was -28.1%; in experiment [9] it was -3.9%.

`O=C(O)CCc1cccc(C2CCCN2Cc2ccc(F)c(F)c2)n1` (centres undefined): the Percent Effect in experiment [1] was -3.79%; in [2], 4.05%; in experiment [3], 1.3%; in experiment [4], 8.61%; in the experiment with Trypanosoma cruzi it was 1.78%; in experiment [5], 1.62%. Further, the Percent Effect is 1.09% in experiment [6]; 0.308% in the experiment filed under Homo sapiens; 6.45% in experiment [7]; 14.3% in experiment [8]; -20.7% in experiment [9].

Consider `Cc1cc(CN(C)C(=O)NC2CCS(=O)(=O)C2)no1` (centres undefined), for which the Percent Effect was -1.09% in [1]; 13% in [2]; -2.73% in experiment [3]; -9.19% in experiment [4]; 6.37% in the experiment on Trypanosoma cruzi; 6.11% in experiment [5]. The Percent Effect in experiment [6] is 11.2%; in the experiment listed under Homo sapiens, 6.33%; in experiment [7] it was 4.76%; in experiment [8], 18.8%; in [9] it was -18.4%.
